Experimental data taken from PubChem BioAssay.
For part of these data: Potency and affinity values are given separately. Some of the results follow. Calls of active or inactive are those of the source.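 The calls were made as follows, unless noted: active = fluorescence ratio falls more than 5 SD below the full-stimulation control mean, in both duplicate runs; inactive = the rest.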

Key:
[1] = target: Short transient receptor potential channel 4 (Mus musculus) (UniProt Q9QUQ5); test: DAMGO-gated TRPC4 membrane potential modulation – cell-based, second specificity screen, HEK293 TRPC4/mu-opioid, selectivity assay for TRPC6 inhibitor project, confirmation (AID 2776;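 active = compounds whose fluorescence signal differed from control wells by over 3 SD, either direction, in both duplicate plates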); settings: HEK293 TRPC4/MOR, membrane potential dye fluorescence, at 10 µM, channel activated by saturating DAMGO dose; stronger effect = higher value
Short transient receptor potential channel 4 (Mus musculus), sequence (Q9QUQ5 whole entry, looked up): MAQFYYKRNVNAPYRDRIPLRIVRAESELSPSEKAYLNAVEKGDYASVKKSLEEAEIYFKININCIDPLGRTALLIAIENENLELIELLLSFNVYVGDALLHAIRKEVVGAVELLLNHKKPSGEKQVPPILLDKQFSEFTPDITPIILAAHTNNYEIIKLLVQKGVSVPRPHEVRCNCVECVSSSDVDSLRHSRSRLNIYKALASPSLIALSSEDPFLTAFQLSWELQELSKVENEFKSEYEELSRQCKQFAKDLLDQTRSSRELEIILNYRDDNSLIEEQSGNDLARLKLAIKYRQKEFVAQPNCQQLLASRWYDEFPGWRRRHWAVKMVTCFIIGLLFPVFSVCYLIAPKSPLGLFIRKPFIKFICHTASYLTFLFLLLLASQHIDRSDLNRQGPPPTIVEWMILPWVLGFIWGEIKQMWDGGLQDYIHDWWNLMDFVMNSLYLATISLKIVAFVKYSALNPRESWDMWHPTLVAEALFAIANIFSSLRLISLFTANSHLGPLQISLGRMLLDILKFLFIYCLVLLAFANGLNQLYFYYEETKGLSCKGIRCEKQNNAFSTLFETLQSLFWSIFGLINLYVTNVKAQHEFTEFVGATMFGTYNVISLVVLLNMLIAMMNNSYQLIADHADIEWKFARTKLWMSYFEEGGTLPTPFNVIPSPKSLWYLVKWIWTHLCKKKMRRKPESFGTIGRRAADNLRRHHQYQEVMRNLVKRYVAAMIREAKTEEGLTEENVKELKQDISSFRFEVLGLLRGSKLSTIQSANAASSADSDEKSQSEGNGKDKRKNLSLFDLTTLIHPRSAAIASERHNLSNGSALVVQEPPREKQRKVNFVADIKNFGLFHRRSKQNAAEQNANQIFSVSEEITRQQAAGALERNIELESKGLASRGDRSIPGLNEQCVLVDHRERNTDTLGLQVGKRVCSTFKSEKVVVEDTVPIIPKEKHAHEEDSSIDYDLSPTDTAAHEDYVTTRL

[2] = system: transient receptor potential cation channel C4 (TRPC4), mouse; test: membrane potential change in TRPC4 cells – cell-based, HEK293 TRPC4/mu-opioid, membrane potential dye, selectivity assay for TRPC6 inhibitor project, confirmation (AID 2777;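 active = rise or fall in signal beyond 3 SD of buffer-only wells in both replicate plates, either sign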;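 also: integrated kinetic ratio of fluorescence range over baseline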); settings: membrane potential fluorescence, at 10 µM
[3] = parental HEK293 depolarization signal interference – cell-based, second counter screen, counter-screen for TRPC6 inhibitor project, confirmation (AID 2779;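 active = membrane potential signal moving either way by over 3 SD of the maximum-effect control, in both duplicate plates, meaning non-specific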); settings: parental HEK293 membrane potential dye fluorescence; at 10 µM; maximal acetylcholine challenge after compound addition
[4] = nonspecific voltage dye signal in HEK293 – cell-based, parental HEK293, counter-screen for TRPC6 inhibitor project, confirmation (AID 2780;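 active = membrane potential signal shifting up or down by more than 3 SD of buffer-only wells, on both duplicate plates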;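 as to membrane potential signal change: plate controls were buffer EC0 wells for no effect and acetylcholine ECmax wells for full effect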); settings: parental HEK293 membrane potential dye fluorescence; at 10 µM
[5] = target: Short transient receptor potential channel 6 (Mus musculus) (UniProt Q61143); test: blockers of TRPC6 cation channel activity – HEK293 cells, membrane potential dye, duplicate, confirmation (AID 488960); settings: ACh-evoked depolarization, at 10 µM; stronger effect = higher value;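 as to inhibition: integrated fluorescence ratio of peak minus minimum over baseline after agonist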
Short transient receptor potential channel 6 (Mus musculus), sequence (Q61143 whole entry, looked up): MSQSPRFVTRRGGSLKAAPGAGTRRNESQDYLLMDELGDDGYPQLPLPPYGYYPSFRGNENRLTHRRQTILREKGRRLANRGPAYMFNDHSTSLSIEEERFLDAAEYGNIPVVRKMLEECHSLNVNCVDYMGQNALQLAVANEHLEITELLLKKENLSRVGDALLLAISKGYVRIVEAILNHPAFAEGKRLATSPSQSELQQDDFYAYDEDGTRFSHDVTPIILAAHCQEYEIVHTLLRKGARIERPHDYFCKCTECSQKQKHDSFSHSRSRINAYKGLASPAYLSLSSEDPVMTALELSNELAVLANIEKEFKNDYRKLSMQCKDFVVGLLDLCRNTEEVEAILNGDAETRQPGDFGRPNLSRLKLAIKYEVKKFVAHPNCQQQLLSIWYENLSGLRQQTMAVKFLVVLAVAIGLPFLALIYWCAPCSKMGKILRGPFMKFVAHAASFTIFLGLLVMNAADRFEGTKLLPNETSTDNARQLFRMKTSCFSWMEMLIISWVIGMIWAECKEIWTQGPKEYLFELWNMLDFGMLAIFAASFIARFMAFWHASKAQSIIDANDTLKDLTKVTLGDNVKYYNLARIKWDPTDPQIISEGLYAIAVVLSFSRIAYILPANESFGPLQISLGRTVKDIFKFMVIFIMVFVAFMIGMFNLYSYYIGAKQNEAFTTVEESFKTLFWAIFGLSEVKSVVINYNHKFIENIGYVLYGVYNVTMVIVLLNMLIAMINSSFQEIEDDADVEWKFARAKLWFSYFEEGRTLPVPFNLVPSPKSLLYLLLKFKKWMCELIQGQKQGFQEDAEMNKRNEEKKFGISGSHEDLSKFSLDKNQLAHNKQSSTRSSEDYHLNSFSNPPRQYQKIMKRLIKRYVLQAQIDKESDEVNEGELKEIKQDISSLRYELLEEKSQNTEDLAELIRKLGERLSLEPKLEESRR

[6] = target: Short transient receptor potential channel 6 (Mus musculus) (UniProt Q61143); test: mouse TRPC6 channel activators, confirmation, HEK293 cells, membrane potential dye, duplicate (AID 488961;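 active = ratio signal rise beyond 5 SD above unstimulated control wells' mean, seen in both duplicate runs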); settings: HEK293-TRPC6 membrane potential dye fluorescence, FDSS, at 10 µM; stronger effect = higher value
[7] = nonspecific voltage dye response without TRPC6 – cell-based, parental HEK293, counter-screen for TRPC6 modulator project, confirmation (AID 488924;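 active = membrane potential signal moves up or down beyond 5 SD from buffer-only wells, on both duplicate plates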); settings: parental HEK293, membrane potential dye fluorescence; at 10 µM
[8] = membrane potential response modulators in host HEK293 cells – cell-based, second counter-screen, parental HEK293, membrane potential dye, counter-screen for TRPC6 modulator project, confirmation (AID 488926;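 active = membrane potential signal drops by more than 5 SD from the mean control signal, in both duplicate plates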); settings: parental HEK293, membrane potential dye fluorescence, at 10 µM, after compound, maximal acetylcholine stimulation; stronger effect = higher value
[9] = system: Transient receptor potential cation channel subfamily C member 4 (mouse); test: off-target membrane potential effects via mouse TRPC4 – cell-based, HEK293 TRPC4/mu-opioid, membrane potential dye, selectivity assay for TRPC6 modulator project, confirmation (AID 488927;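 active = membrane potential signal moved up or down beyond 5 SD of buffer control wells, in both duplicate plates, actives on both sides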;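 also: plate controls were assay buffer wells for no effect and DAMGO maximal-effect wells for full effect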); settings: membrane potential fluorescence, at 10 µM
[10] = system: TRPC4 (transient receptor potential cation channel C4), mouse; test: DAMGO-evoked mouse TRPC4 response blockade – cell-based, second screen, HEK293 TRPC4/mu-opioid, membrane potential dye, selectivity assay for TRPC6 modulator project, confirmation (AID 488928;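 active = drop in membrane potential signal beyond 5 SD of the control wells in both duplicate plates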;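 also: TRPC4 counter screen for TRPC6 hits run under conditions tuned for TRPC6 not TRPC4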); settings: membrane potential dye fluorescence, at 10 µM, stimulated with maximal-effect DAMGO; stronger effect = higher value
[11] = system: TRPC4 beta (transient receptor potential cation channel C4), mouse; test: TRPC4 cation channel opening, retest – cell-based, Fluo4 calcium, HEK293 TRPC4beta/mu-opioid, duplicates, 10 µM, confirmation (AID 2426;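 active = fluorescence ratio normalized to control raised more than 50% in primary screen plus both repeat runs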;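 also: percent rise of integrated ratio over buffer wells lacking compound which define 0%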); settings: Fluo4 calcium fluorescence, at 10 µM; stronger effect = higher value
[12] = system: transient receptor potential cation channel C4 beta (TRPC4), mouse; test: TRPC4 cation channel opening, second retest – cell-based, second round, Fluo4, HEK293 TRPC4beta/mu-opioid, 1 µM, confirmation (AID 2461;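 active = primary screen active and over 50% activation in each of two duplicate runs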); settings: Fluo4 calcium fluorescence, at 1 µM; stronger effect = higher value
[13] = system: TRPC4 (transient receptor potential cation channel C4 beta), mouse; test: potentiation of DAMGO EC20 TRPC4 response – cell-based, second round, Fluo-4, HEK293 TRPC4beta/mu-opioid, 1 µM, confirmation (AID 2554;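 active = primary screen hit whose fluorescence ratio, in both repeats, exceeds the weak agonist control mean by 3 SD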); settings: DAMGO EC20, Fluo-4 calcium flux, at 1 µM; stronger effect = higher value
[14] = system: TRPC4 beta (transient receptor potential cation channel C4), mouse; test: potentiation of DAMGO EC20 TRPC4 response – cell-based, Fluo-4, HEK293 TRPC4beta/mu-opioid, confirmation (AID 2555;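 active = primary screen hit whose calcium fluorescence ratio, in both repeats, exceeds the weak agonist control mean by 3 SD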); settings: DAMGO EC20, Fluo-4 calcium flux, at 10 µM; stronger effect = higher value
[15] = target: Short transient receptor potential channel 4 (Mus musculus) (UniProt Q9QUQ5); test: blockers of DAMGO-evoked TRPC4 calcium flux – cell-based, Fluo4, HEK293 TRPC4beta/mu-opioid, confirmation (AID 2636;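 active = calcium signal cut by more than 3 SD below the full-agonist control yet still positive, in both repeats and the earlier primary screen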); settings: at 10 µM; stronger effect = higher value
[16] = target: Short transient receptor potential channel 4 (Mus musculus) (UniProt Q9QUQ5); test: blockers of DAMGO-evoked TRPC4 calcium flux – cell-based, second round, Fluo4, HEK293 TRPC4beta/mu-opioid, 1 µM, confirmation (AID 2637;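 active = calcium signal ratio cut to more than 3 SD under the fully stimulated control mean yet still positive, in both repeats and the primary screen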); settings: at 1 µM; stronger effect = higher value
[17] = target: Short transient receptor potential channel 6 (Mus musculus) (UniProt Q61143); test: TRPC6 blockade by TRPC4 inhibitor hits – cell-based, HEK293, membrane potential dye, duplicate, selectivity assay for TRPC4 inhibitor project, confirmation (AID 434948;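 active = active in primary screen and both duplicates, each dropping signal beyond three positive-control SD with fluorescence still positive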); settings: HEK293 TRPC6, membrane potential dye fluorescence, at 10 µM, stimulated with maximal-effect acetylcholine; stronger effect = higher value
[18] = target: Short transient receptor potential channel 6 (Mus musculus) (UniProt Q61143); test: TRPC6 opening by TRPC4 activator hits – cell-based, HEK293, membrane potential dye, duplicate, selectivity assay for TRPC4 activator project, confirmation (AID 434950;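 active = membrane potential signal rise above negative control mean plus 3 SD in both duplicates, also active in the earlier TRPC4 screen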;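 as to activation: 0% = buffer only wells and 100% = acetylcholine maximal-effect wells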); settings: HEK293 TRPC6, membrane potential fluorescence, at 10 µM; activation: stronger effect = higher value; outcome: activation
[19] = target: Short transient receptor potential channel 6 (Mus musculus) (UniProt Q61143); test: positive modulators of mouse TRPC6 channel – HEK293 cells, membrane potential dye, duplicate, selectivity assay for TRPC4 potentiator project, confirmation (AID 434952;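 active = compound raising the membrane signal above positive-control mean plus 3 SD in both repeats, and a primary screen hit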); settings: HEK293 TRPC6, membrane potential dye fluorescence, at 10 µM, maximal acetylcholine added after compound; stronger effect = higher value
[20] = target: Short transient receptor potential channel 4 (Mus musculus) (UniProt Q9QUQ5); test: calcium flux activators in TRPC4/5HT1a cells, counter-screen for TRPC4 activator project, cell-based, second counter screen, HEK293 TRPC4/5HT1a, Fluo-4 (AID 434977;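 active = calcium signal rise above buffer-control mean plus 5 SD in both duplicates, and also a hit in the primary screen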;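 also: plate controls were assay buffer for no effect and maximal serotonin response for full effect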); settings: Fluo-4 calcium flux, at 10 µM; stronger effect = higher value
[21] = serotonin-gated TRPC4 signal block – cell-based, second counter screen, HEK293 TRPC4/5HT1a, Fluo-4, counter-screen for TRPC4 inhibitor project, confirmation (AID 434978;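 active = primary screen active whose calcium signal fell more than 3 SD beyond the full-serotonin control mean in both duplicate plates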;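 as to outcome: serotonin given first at submaximal then at maximal dose after compound preincubation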); settings: Fluo-4 calcium flux, at 10 µM, serotonin added to trigger calcium flux; stronger effect = higher value
[22] = system: TRPC4 (mouse), co-expressed with 5HT1a in HEK293; test: enhancement of serotonin-evoked TRPC4 response – cell-based, second counter screen, HEK293 TRPC4/5HT1a, Fluo-4, counter-screen for TRPC4 potentiator project, confirmation (AID 434979;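 active = signal rise over 3 SD above mean of control wells given weak agonist, in both repeats and first screen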); settings: Fluo-4 calcium flux, at 10 µM, serotonin added at its EC20 dose; stronger effect = higher value
[23] = nonspecific calcium rise without TRPC4 – cell-based, HEK293 mu-opioid receptor line, counter-screen for TRPC4 activator project, confirmation (AID 449723;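 active = hit in primary screen, with calcium signal over 5 SD above buffer well mean in both duplicates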;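 also: counter screen cells carry the mu-opioid receptor alone and lack TRPC4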); settings: HEK293 mu-opioid cells, Fluo-4 calcium fluorescence, at 10 µM; stronger effect = higher value
[24] = nonspecific potentiation of DAMGO calcium response – cell-based, HEK293 mu-opioid receptor line, counter-screen for TRPC4 allosteric potentiator project, confirmation (AID 449724;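 active = calcium signal rise more than 3 SD above the low-dose agonist control mean, in both duplicate plates and the primary screen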); settings: HEK293 mu-opioid receptor cells, Fluo-4 calcium flux, at 10 µM, compound added before EC20 DAMGO stimulus; stronger effect = higher value
[25] = target: Short transient receptor potential channel 4 (Mus musculus) (UniProt Q9QUQ5); test: block of DAMGO-driven TRPC4 calcium entry – cell-based, HEK293 TRPC4/mu-opioid, Fluo-4 calcium, dose response (AID 434942;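 active = primary screen inhibitor hit that blocks the TRPC4 channel at some tested dose, yielding a dose curve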)

CCCCCOc1ccc(CSC2=NCCN2)cc1[N+](=O)[O-]
inactive: outcome [2] | outcome [3] | outcome [4] | outcome [6]
active: inhibition [1] 59% | inhibition [5] 54.9%

COc1ccccc1C1SCCN1C(=O)c1ccc([N+](=O)[O-])cc1 (stereo not given)
inactive: outcome [1] | outcome [2] | outcome [3] | outcome [4] | outcome [5] | outcome [6]

COc1ccccc1OCCNCC(O)COc1cccc2[nH]c3ccccc3c12 (stereo not given)
inactive: outcome [2] | outcome [3] | outcome [4] | outcome [6]
active: inhibition [1] 28% | inhibition [5] 61.1%

CN1CCN(C(=O)N2c3ccccc3CCc3ccccc32)CC1
inactive: outcome [7] | outcome [8] | outcome [10] | outcome [5]
active: percent change from control (negative = decrease, positive = increase) [9] 14.5%

CC(C)c1ccc(OCC(O)Cn2cnc3ccccc32)cc1 (stereo not given)
inactive: outcome [1] | outcome [2] | outcome [3] | outcome [4] | outcome [5] | outcome [6]

CCOC(=O)N1CCC(O)(c2cc(C)c(C)cc2C)CC1
active: inhibition [5] 55%
inactive: outcome [1] | outcome [2] | outcome [3] | outcome [4]

CC1Cc2ccccc2N1C(=O)CSc1nc2c(c(=O)n(C)c(=O)n2C)n1Cc1ccccc1 (stereo not given)
active: activation [11] 320% | potentiation [13] 65% | inhibition [15] 83% | activation [18] 37.5% | activation [20] 85.8% | inhibition [21] 11.2% | potentiation [22] 18.8%
inactive: outcome [12] | outcome [14] | outcome [16] | outcome [17] | outcome [19] | outcome [23] | outcome [24]

c1ccc(C2c3[nH]c4ccccc4c3CCN2Cc2cccn2-c2cccnc2)nc1 (stereo not given)
active: activity change, negative = inhibition [2] -10.1% | membrane potential signal change [4] -129%
inactive: outcome [1] | outcome [3] | outcome [5] | outcome [6]

CCCCCCCCCCOC(=O)C[N+](C)(C)CC1CCCCC1O (stereo not given)
active: activity change, negative = inhibition [2] 7.58% | membrane potential signal change [4] 2.25%
inactive: outcome [1] | outcome [3] | outcome [5] | outcome [6]

CN(C)c1ccc(C2N(C)C(=O)c3ccccc3N2C)cc1 (stereo not given)
inactive: outcome [1] | outcome [2] | outcome [4] | outcome [5] | outcome [6]
active: signal change vs control [3] 262%

OCCC1CN(Cc2ccc3nsnc3c2)CCN1C1CCCC1 (stereo not given)
inactive: outcome [1] | outcome [2] | outcome [3] | outcome [4] | outcome [5] | outcome [6]

Cn1c(=O)n(C)c2cc(C(=O)Nc3ccc4c(c3)OCO4)ccc21
active: activity change, negative = inhibition [2] -23.4% | membrane potential signal change [4] -371%
inactive: outcome [1] | outcome [3] | outcome [5] | outcome [6]

Cn1c(=NC(=O)c2cnccn2)sc2ccccc21
inactive: outcome [1] | outcome [5] | outcome [6]
active: activity change, negative = inhibition [2] -25.3% | signal change vs control [3] 24.5% | membrane potential signal change [4] -416%

O=C(CCN1CCN(Cc2ccccc2)CC1)Nc1nccs1
active: potentiation [13] 19% | potentiation [14] 11% | potentiation [22] 17%

CCCCNc1nc2ccccc2[nH]1
inactive: outcome [17] | outcome [18] | outcome [19]

COc1cc(/C=C2/SC(=S)N(Cc3ccccc3)C2=O)cc(Cl)c1O
active: activation [11] 144% | potentiation [13] 11% | potentiation [14] 21% | activation [18] 930% | potentiation, percent of control [19] 310% | activation [20] 156% | activation [23] 165% | activation [24] 1140%
inactive: outcome [12] | outcome [15] | outcome [16] | outcome [25] | outcome [17] | outcome [21] | outcome [22]
